Sampled rows, rich in hits. Any-hit rate of the full collection: about 9%.
Luc counter: Kinase-Glo luciferase inhibition (counter-screen). Potency, µM (highest dose often 38.3 µM), without a hit: at the highest dose activity change, negative = inhibition, actives largely listed as inhibitors. Kinase-Glo luciferase, ATP luminescence, 8 min. actives 0.28% (n = 200,000). AID 1379; further: nearly all actives have a fitted effect of over 60% in size
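Light output from Kinase-Glo luciferase with luciferin and 10 uM ATP in 50 mM imidazole pH 7.2, KCl, MgCl2, Tween 20, BSA; compound pin-delivered, 8-min ambient incubation, then luminescence read.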
Lamin A splicing: changes lamin A minigene splicing in HeLa cells | HeLa LMNA splicing GFP/RFP minigene ratio, 48 h | Potency, µM (highest dose often 46.1 µM), for the others: at the highest dose ratio change, negative = inhibition, hits mostly inhibitors | actives 0.01% (n = 200,000); active means well fitted inhibition curve with a large enough effect in the signal ratio, with a control signal flat, not every such curve was filed as active; inconclusive means small, poorly fitted or top-dose-only effect, or effect the other way, or a change in a side signal; the % refers to the signal ratio
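S3 HeLa stable clones carrying a lamin A-EGFP splicing minigene plus DsRed2 were seeded at 600 cells/well in Opti-MEM with 2% FBS, pin-dosed and incubated 48 h at 37°C. Acumen cytometry (488 nm) gave the GFP/RFP total-intensity ratio.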
ALDH1A1 inh: blocks purified human ALDH1A1 activity | P00352 | Purified ALDH1A1, NADH fluorescence, propionaldehyde substrate | Potency, µM (titrated, usually from 75.3 µM), for the others: top-dose activity, negative = inhibition, hits mostly inhibitors | actives 7.3% (n = 220,000) | AID 1030; active means well fitted inhibition curve with a large enough effect, not every such curve was filed as active; inconclusive means small, poorly fitted or top-dose-only effect, or another doubt; inactive means no such curve, though single readings can be large or run the other way;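 further: plate controls were no enzyme wells and a reference inhibitor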
Target sequence (P00352 whole entry, looked up): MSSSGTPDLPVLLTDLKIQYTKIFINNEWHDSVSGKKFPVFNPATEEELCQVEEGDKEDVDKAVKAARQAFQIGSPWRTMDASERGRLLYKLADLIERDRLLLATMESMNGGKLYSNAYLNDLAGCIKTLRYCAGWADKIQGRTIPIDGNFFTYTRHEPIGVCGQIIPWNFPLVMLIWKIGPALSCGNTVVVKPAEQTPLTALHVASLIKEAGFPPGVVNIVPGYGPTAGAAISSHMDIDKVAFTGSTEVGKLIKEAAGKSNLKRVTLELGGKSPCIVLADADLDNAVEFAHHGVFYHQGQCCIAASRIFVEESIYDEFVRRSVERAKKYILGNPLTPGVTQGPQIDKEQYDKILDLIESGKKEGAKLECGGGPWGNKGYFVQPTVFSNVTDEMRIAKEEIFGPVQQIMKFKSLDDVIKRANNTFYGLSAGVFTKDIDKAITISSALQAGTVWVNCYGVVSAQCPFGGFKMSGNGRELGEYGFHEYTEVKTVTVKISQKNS
IMPase Li inh: cell-permeable IMPase inhibitors with lithium potentiation; actives 0.35% (n = 210,000); Potency, µM (top dose mostly 59.4 µM), inactives show top-dose activity, negative = IMPase inhibition, usual class: inhibitors; AID 1457; CHO-M1 cells, IP1 TR-FRET (IP-One), carbachol + lithium;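 further: IP1 builds up when IMPase is blocked and the TR-FRET signal falls; plate controls were basal vehicle for no effect and high inhibitor control for full effect; nearly all actives have a fitted effect of over 50% in size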
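IP1 accumulation measured by competitive TR-FRET in lysed CHO-M1 cells after 30 min compound exposure at 37C, with a small lithium addition to potentiate weak responses. Hill-equation AC50 from ratio and donor-channel data.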
HPGD inh: inhibitors of human 15-hydroxyprostaglandin dehydrogenase (HPGD); Potency, µM, for the others: top-dose activity change, negative = inhibition, hits mostly inhibitors; actives 4.3% (n = 150,000); P15428; AID 894; purified HPGD, NADH fluorescence kinetic, PGE2 substrate; active means well fitted inhibition curve with a large enough effect, not every such curve was filed as active; inconclusive means small, poorly fitted or top-dose-only effect, or another doubt; inactive means no such curve, though single readings can be large or run the other way
Target sequence (P15428 whole entry, looked up): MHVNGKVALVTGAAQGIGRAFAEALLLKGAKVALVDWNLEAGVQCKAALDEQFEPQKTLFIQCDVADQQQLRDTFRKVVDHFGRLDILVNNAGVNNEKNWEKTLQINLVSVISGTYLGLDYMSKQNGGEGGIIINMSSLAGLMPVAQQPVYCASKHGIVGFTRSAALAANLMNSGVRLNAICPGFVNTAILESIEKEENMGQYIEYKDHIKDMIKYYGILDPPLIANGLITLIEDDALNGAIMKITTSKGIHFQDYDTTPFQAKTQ
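20 nM HPGD preincubated 15 min at room temperature with compound in 50 mM Tris-HCl pH 8, 0.01% Tween 20. Started with 1 mM NAD+ and 30 uM prostaglandin E2; NADH fluorescence (360/450 nm) read 5 times over 30-s intervals, last minus first.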
Starred values were filed as active, the others as inactive; ? = inconclusive; / = no result given; [ ] = dose if it differs, or a comment. Unless noted, the call rests on the fitted dose curve; in most records, active means well fitted curve in the direction sought with a large enough effect; inconclusive means small, poorly fitted or top-dose-only effect, or another doubt; inactive means no such curve, though single readings can be large; an effect the other way counts as inactive or inconclusive. Unless noted, on the % scale 0 is the no-effect control and ±100 the full control effect; potency means the concentration at half of the fitted maximal effect.

SMILES	Luc counter	Lamin A splicing	ALDH1A1 inh	IMPase Li inh	HPGD inh
CCc1c(C)nc2ccc(Br)cc2c1Cl	-2%	-9%	4%	11µM*	-18%
O=C(COc1ccccc1)NCC(=O)N/N=C/c1cccs1	1%	3%	22µM*	?	-18%
Cc1ccc(-c2nc3sc(C(N)=O)c(N)c3c3c2CCCC3)cc1	0%	-5%	1%	11µM*	?
CCOC(=O)N1CCN(C(=O)CSc2ccccc2)CC1	-8%	8%	?	-5%[38.3 µM]	10µM*
CCN1CCN(c2ncnc3c2cnn3-c2ccccc2)CC1	3%	-3%	?	13%[38.3 µM]	-8%
Cc1ccc(-n2c3nc(=O)[nH]c(=O)c-3cc3cc([N+](=O)[O-])ccc32)cc1C	3%	?	3%	15%	32µM*
O=C(NC1CCCC1)C1CCC(CNS(=O)(=O)c2cccs2)CC1 (stereo not drawn)	-2%	-8%	22µM*	-1%	22µM*
CC(=O)N(Cc1cccs1)Cc1cc2ccc(C)c(C)c2nc1Cl	-1%	17%[46 µM]	18µM*	21%	/
COc1ccccc1C(=O)NCC1(N2CCN(C)CC2)CCCCC1	/	2%[46 µM]	/	/	/
O=C(Oc1oc(-c2ccco2)nc1C=Nc1ccccc1)c1ccco1	-2%	11%	?	11%[38.3 µM]	2µM*
COc1ccccc1N(CC(=O)N/N=C/c1ccccc1C(=O)O)S(C)(=O)=O	/	/	18%	/	/
Cc1ccc2nc(/C(C#N)=C\c3ccc(N4CCOCC4)o3)[nH]c2c1	-9%	?	?	25%	-13%
CC(C)(C)Cc1cc(N)on1	3%	4%	4%	-1%	-2%
O=C(NCCc1ccccc1)c1ccc(Br)o1	0%	13%	?	-5%[38.3 µM]	?
Cc1nc(Cl)c(C(=O)NC(=O)Nc2cccc(C(F)(F)F)c2)c(C)c1[N+](=O)[O-]	2%	?	5%	20%	-14%
O=C(NCc1ccccc1)c1ccc(Br)o1	-1%	-7%	0%	-1%	13µM*
CC1(C)Cc2cccc(OCC(=O)Nc3cccnc3Cl)c2O1	-5%	12%	8%	0%[38.3 µM]	-6%
Cc1ccc(-c2csc(NC(=O)c3cccc(S(=O)(=O)N4CCN(C)CC4)c3)n2)cc1	-8%	?	2.5µM*	0%[38.3 µM]	-27%
O=C(CSc1nc2ccccc2c(=O)n1Cc1ccccc1)NCc1ccco1	-1%	0%	?	10µM*	-23%
Cc1noc(C)c1CCC(=O)N1CCCC(CCC(=O)NCc2ccccc2F)C1 (stereo not drawn)	0%	?	2%	3%	/
CN(C)S(=O)(=O)c1cccc(NC(=O)CSc2nncn2-c2ccccc2)c1	2%	-30%[46 µM]	?	20%	/
COc1cccc(OCc2nnc(SCC(=O)N3c4ccccc4Sc4ccc(Cl)cc43)o2)c1	0%	?	10µM*	6%	-20%
Cc1nn(-c2ccc(N3CCOCC3)nn2)c(C)c1CCC(=O)Nc1ccc(F)cc1F	/	-1%[46 µM]	/	/	/
COc1ccc(C(=O)N2c3nc(-c4ccco4)nn3C3(CCCCC3)[C@@H]3CCCC[C@@H]32)cc1OC	/	18%[46 µM]	/	/	/
CCOC(=O)c1cnc2ncnn2c1N	2%	10%[46 µM]	5%	2%	/
SMILES	Luc counter	Lamin A splicing	ALDH1A1 inh	IMPase Li inh	HPGD inh
O=S(=O)(NCCc1csc(-c2ccc(F)cc2)n1)c1ccc(Cl)cc1	/	-2%[46 µM]	/	/	/
CN(C(=O)c1ccc(=O)n(Cc2ccc(Cl)cc2)c1)c1ccccc1	3%	/	14µM*	21%	/
CCN1C(=O)c2cccc3c(NC(=O)c4ccc(S(=O)(=O)N5CCOCC5)cc4)ccc1c23	0%	?	2µM*	21%[38.3 µM]	-13%
Cc1cc(C)nc(N2CCN(C(=O)c3ccc(S(=O)(=O)N4CCCCCC4)cc3)CC2)n1	-1%	?	18µM*	19%	/
CC(=O)NC(Cc1c[nH]c2ccccc12)C(=O)OCC(=O)Nc1ccc2c(c1)OCO2 (stereo not drawn)	-4%	5%	5µM*	-11%[38.3 µM]	-6%
O=C(CCCc1c[nH]c2ccccc12)Nc1ccc2ccccc2c1	2%	?	-11%	4%	-19%
O=C(/C=C/c1ccc(O)c(O)c1)O[C@@H]1C[C@@](O)(C(=O)O)C[C@H](O)[C@@H]1O	-3%	/	?	14%	-14%
O=C(OCn1nnc2ccccc2c1=O)C1CCCCC1	-5%	8%	16µM*	12%[38.3 µM]	11µM*
O=C(CSc1nnc(COc2cccc3cccnc23)o1)N1CCCC1	-1%	4%[46 µM]	4%	-2%	/
N=C1C(c2ccccc2)=C(O)CN1CCO	/	/	7%	-3%	/
CC(C)OCCCNC(=O)Cc1ccc(Br)cc1	1%	?	8%	1%	/
COc1ccccc1CNC(=O)c1c(-c2ccccc2)nn(-c2ccccc2)c1C	-2%	-20%	4µM*	36%[38.3 µM]	-15%
COc1ccc(NC(=O)c2c(C(F)(F)F)nn(C)c2SCc2ccccc2)cc1	-4%	12%	8.9µM*	12%[38.3 µM]	-12%
N#Cc1cc2[nH]c3ccccc3c2[n+](-c2ccc([N+](=O)[O-])cc2)c1N	7%	/	-10%	14%	/
Cc1ccc[n+](-c2nc([O-])sc2C=O)c1	-1%	-15%[46 µM]	-3%	-7%	/
Cc1ccc(OCCNc2cc(N3CCN(CCO)CC3)ccc2[N+](=O)[O-])cc1C	-1%	-10%	?	17%	35µM*
COc1ccccc1CNC(=O)c1cccs1	-2%	2%	11%	-20%[38.3 µM]	16µM*
C=CCNC(=O)c1ccc(-c2nc(-c3ccc(Cl)cc3Cl)cs2)cc1	1%	-2%	1%	-3%	4µM*
CC1=Nc2ccccc2N=C(NC(=O)CSc2nnnn2-c2ccccc2)C1c1ccccc1 (stereo not drawn)	1%	?	4.5µM*	-9%[38.3 µM]	-14%
CSc1ccc(C(=S)N2CCN(CCO)CC2)cc1	1%	-4%	22µM*	4%	25µM*
S=C(Nc1ccc2nccnc2c1)N1CCCC1	-3%	/	-4%	9%	/
COc1ccc(-c2nc(NC(C)=O)sc2-c2ccc(OC)cc2)cc1	5%	?	3.2µM*	-1%	/
CCN1C(=O)c2cccc3c(S(=O)(=O)NCCc4c[nH]c5ccccc45)ccc1c23	1%	-4%	14µM*	53%[38.3 µM]	-9%
CC(=O)N1CCN(C2=NC(=O)/C(=C\c3cccs3)S2)CC1	1%	?	-7%	2%	/
COC(=O)C1=C(C(=O)OC)[C@@H]2N(C)c3ccc(OC)cc3[C@@]23C[C@@H](C(=O)OC)N(S(=O)(=O)c2ccc(C)cc2)C3=N1	-1%[7.66 µM]	1%[9.22 µM]	-10%[13.5 µM]	-7%	2%
O=C(NNC(=S)Nc1cccc(C(F)(F)F)c1)c1ccc(Cl)cc1Cl	1%	?	20µM*	-1%	-15%

Bioassay records deposited in PubChem by National Center for Advancing Translational Sciences (NCATS).
